The results in this text go back to PubChem BioAssay (NCATS).

Inconclusive results are not listed. More than one record can exist for a structure, and the calls need not agree. Activity calls are given as the source filed them. Calls follow the shape of the dose curve; as a rule, active = well fitted curve in the direction sought with a large enough effect; inconclusive = small, poorly fitted or top-dose-only effect, or another doubt; inactive = no such curve, though single readings can be large; an effect the other way counts as inactive or inconclusive.

Assay [1] is described as follows: Quantitative high throughput screen for delayed death inhibitors of the malarial parasite plastid, 96 hour incubation (AID 488745). Also: nearly all actives have a fitted effect of over 70% in size. Also: potency is read from the fitted curve at half-maximal effect. Summed up:
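Decreased firefly luciferase luminescence indicates inhibited growth of reporter-integrated P. falciparum after two generations (96 h, 37 C, 5% CO2). Infected erythrocytes at 0.1% parasitemia, 2% hematocrit, in Albumax-supplemented RPMI 1640.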

Assay [2] addresses Thioredoxin reductase 1, cytoplasmic (Rattus norvegicus) (UniProt O89049). In words: qHTS Assay for Inhibitors of Mammalian Selenoprotein Thioredoxin Reductase 1 (TrxR1) (AID 488773).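 Also: drop in NADPH fluorescence over an 8 min run after selenite addition; series mostly up to about 57 µM; nearly all actives have a fitted effect of over 40% in size.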 To be noted: Potency: inhibition. In short, it runs like this: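 Inhibition is scored from the loss of NADPH fluorescence between first and last reads of an 8-min kinetic run. Selenite (400 uM) was the substrate, added after 15 min compound preincubation at room temperature.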
(In qHTS, concentration-response curves come from the screen itself.)

For assay [3], the target named is Flap endonuclease 1 (Homo sapiens) (UniProt P39748). The experiment in a line: qHTS Validation Assay for the Inhibitors of Human Flap endonuclease 1 (FEN1) (AID 488816). Also: potency is read from the fitted curve at half-maximal effect. In short, it runs like this: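 Steps: add FEN1 (10 nM reagent) or buffer only; pin compounds; hold 15 min at room temperature; start with substrate, 50 nM final; read at 0 and 15 min; correct, normalize and fit a four-parameter Hill curve.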
Sequence of Flap endonuclease 1 (Homo sapiens) (P39748 whole entry, looked up): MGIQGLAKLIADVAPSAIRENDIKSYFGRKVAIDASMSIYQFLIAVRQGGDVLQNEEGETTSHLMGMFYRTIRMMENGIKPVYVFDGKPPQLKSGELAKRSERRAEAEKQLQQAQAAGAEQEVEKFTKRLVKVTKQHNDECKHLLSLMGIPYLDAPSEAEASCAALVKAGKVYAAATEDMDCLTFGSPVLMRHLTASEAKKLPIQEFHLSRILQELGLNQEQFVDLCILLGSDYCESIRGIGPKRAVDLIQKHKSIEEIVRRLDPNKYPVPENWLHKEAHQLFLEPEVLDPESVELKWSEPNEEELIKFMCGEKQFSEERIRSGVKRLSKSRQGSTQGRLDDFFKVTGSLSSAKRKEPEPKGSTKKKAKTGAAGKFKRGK

Assay [4] deals with M-phase phosphoprotein 8 (Homo sapiens) (UniProt Q99549). The experiment in a line: qHTS Validation Assay for Inhibitors for MPP8 Chromodomain Interactions with Methylated Histone Tails (AID 488949). Also: nearly all actives have a fitted effect of over 55% in size. Also: potency is read from the fitted curve at half-maximal effect. In short, it runs like this: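 MPP8 (50 nM) was pre-bound to 50 nM biotinylated H3(1-18)K9me3 peptide in PBS pH 7.4 with 0.01% Tween-20. Compounds were then added for 30 min at room temperature, and complex disruption was read by AlphaScreen with streptavidin donor and nickel-chelate acceptor beads.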
Sequence of M-phase phosphoprotein 8 (Homo sapiens) (Q99549 whole entry, looked up): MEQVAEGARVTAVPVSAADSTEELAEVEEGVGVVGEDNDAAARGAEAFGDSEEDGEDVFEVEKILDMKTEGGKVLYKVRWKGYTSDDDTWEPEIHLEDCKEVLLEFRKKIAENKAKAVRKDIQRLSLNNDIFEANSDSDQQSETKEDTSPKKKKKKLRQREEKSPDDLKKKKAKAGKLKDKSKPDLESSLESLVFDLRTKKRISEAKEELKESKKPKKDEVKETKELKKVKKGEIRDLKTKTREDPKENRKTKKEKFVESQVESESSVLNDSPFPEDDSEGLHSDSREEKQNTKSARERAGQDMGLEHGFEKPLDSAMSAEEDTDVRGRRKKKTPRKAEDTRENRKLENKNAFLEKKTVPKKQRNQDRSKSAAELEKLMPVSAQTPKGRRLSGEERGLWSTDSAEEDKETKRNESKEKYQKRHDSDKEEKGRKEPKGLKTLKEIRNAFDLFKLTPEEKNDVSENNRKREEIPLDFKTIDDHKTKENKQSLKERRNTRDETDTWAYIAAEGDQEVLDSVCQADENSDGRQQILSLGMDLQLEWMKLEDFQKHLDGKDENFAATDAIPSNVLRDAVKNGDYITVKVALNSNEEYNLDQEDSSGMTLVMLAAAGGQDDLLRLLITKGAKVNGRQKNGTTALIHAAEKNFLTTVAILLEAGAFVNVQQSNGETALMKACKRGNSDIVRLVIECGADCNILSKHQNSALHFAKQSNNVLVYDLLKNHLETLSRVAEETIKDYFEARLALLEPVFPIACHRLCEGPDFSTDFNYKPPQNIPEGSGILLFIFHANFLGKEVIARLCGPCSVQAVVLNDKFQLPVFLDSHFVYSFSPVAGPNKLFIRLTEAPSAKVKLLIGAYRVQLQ

Assay [5] has as its target Chromobox protein homolog 1 (Homo sapiens) (UniProt P83916). In words: qHTS Validation Assay for Inhibitors of HP1-beta Chromodomain Interactions with Methylated Histone Tails (AID 488953). Also: nearly all actives have a fitted effect of over 50% in size. Also: potency is read from the fitted curve at half-maximal effect. In short, it runs like this:
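AlphaScreen proximity signal from streptavidin donor and nickel chelate acceptor beads (final 10 ug/mL) after 30 min dark incubation. Compounds had 30 min at room temperature with preformed complex of 50 nM HP1-beta and 50 nM b-H3(1-18)K9me3 in PBS pH 7.4 with 0.01% Tween-20.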

In assay [6] the target is Methanococcus maripaludis chaperonin (MmCpn) (UniProt Q6LX38). In words: High-Throughput Screening for Modulators of Cytosolic Chaperonin Activity: MmCpn Primary Screen (AID 488978).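 Also: 50 nM MmCpn enzyme hydrolysing 30 µM ATP at 37 °C.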 Summed up: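 MmCpn at 50 nM final was preincubated 5 min at RT with compound. ATP was then added at 30 uM final for 10 min at 37 C. ADP formed was detected by Transcreener HTRF (665/590 nm).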
Sequence of Methanococcus maripaludis chaperonin (MmCpn) (Q6LX38 1-543): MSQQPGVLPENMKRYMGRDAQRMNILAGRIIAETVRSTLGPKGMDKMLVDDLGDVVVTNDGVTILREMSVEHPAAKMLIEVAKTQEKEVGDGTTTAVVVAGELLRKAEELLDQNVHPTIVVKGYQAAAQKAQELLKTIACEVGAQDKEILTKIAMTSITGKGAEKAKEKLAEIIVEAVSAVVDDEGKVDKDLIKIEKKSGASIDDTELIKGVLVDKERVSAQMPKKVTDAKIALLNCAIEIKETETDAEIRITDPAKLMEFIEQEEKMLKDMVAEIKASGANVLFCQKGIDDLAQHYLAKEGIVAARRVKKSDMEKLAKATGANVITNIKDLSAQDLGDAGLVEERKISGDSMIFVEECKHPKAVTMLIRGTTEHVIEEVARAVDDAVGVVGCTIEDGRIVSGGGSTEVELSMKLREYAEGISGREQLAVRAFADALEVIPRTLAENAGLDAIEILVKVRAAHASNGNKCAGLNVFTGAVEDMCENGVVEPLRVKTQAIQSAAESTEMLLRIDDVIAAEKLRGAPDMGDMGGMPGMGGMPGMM

The target in assay [7] is Transient receptor potential cation channel subfamily V member 1 (Homo sapiens) (UniProt Q8NER1). In words: HTS Assay for Compounds that Act as Enhancers of the Vanilloid Receptor 1 (AID 488979). Summed up: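 TRPV1-expressing cells loaded with Fluo-8 calcium dye; compounds added and calcium influx read kinetically for 3 min (agonist phase), then capsaicin at EC20 added and read 2 min more for enhancement. Fluorescence ex 480/em 520 nm.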
Sequence of Transient receptor potential cation channel subfamily V member 1 (Homo sapiens) (Q8NER1 whole entry, looked up): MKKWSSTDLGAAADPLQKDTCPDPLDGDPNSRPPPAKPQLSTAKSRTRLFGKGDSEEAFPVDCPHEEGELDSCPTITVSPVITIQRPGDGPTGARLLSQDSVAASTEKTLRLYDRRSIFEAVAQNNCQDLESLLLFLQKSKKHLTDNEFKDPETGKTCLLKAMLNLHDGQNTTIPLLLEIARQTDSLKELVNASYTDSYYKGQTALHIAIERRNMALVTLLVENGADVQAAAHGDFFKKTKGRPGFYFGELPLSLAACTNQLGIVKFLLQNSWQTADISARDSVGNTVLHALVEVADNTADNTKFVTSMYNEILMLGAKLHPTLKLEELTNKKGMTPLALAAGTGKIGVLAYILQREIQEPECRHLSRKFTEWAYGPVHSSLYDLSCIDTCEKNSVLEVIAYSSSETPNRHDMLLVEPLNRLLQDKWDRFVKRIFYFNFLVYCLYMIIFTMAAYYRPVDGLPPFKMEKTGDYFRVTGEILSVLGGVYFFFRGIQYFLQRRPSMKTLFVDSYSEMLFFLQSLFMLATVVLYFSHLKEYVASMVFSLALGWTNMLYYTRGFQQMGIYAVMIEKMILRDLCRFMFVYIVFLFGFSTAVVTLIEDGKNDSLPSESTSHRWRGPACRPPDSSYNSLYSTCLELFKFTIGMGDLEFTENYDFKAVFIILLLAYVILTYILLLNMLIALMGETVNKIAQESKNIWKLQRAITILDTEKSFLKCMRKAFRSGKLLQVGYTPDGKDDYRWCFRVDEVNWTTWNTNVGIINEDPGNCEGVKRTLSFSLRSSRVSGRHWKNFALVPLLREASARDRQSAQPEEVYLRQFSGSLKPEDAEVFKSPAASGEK

Assay [8] has as its target Thyrotropin receptor (Homo sapiens) (UniProt P16473). The experiment in a line: qHTS Assay for Antagonists of the Thyroid Stimulating Hormone Receptor (AID 488980). Also: series mostly up to about 58 µM. Summed up:
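TSHR-transfected HEK293 cells (2000/well) in HEPES-buffered HBSS with 70 uM RO 20-1724 were stimulated with 4 nM TSH (EC80, final) in the presence of compound. cAMP was measured by HTRF competition after lysis and 30 min at RT.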

Assay [9] can be described thus: Quantitative high throughput screen for delayed death inhibitors of the malarial parasite plastid, 48 hour incubation (AID 488752). Also: nearly all actives have a fitted effect of over 65% in size. In short, it runs like this:
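One-generation (48 h) growth assay: a decrease in luciferase signal from an integrated reporter in P. falciparum-infected red cells (0.1% parasitemia, 2% hematocrit) after compound exposure at 37 C indicates parasite inhibition.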

Assay [10] deals with Thioredoxin reductase 1, cytoplasmic (Rattus norvegicus) (UniProt O89049). The experiment in a line: qHTS Assay for Substrates of Mammalian Selenoprotein Thioredoxin Reductase 1 (TrxR1) (AID 488772).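 Also: series mostly up to about 57 µM; a drop in NADPH fluorescence below the no-compound background marks a TrxR1 substrate.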 In short, it runs like this:
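In this dual-purpose format, potential substrates are identified from the first fluorescence read after selenite addition, not from the 8-minute delta. Rat enzyme is preincubated with NADPH and then with compound at ~22 deg C.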

Sequence of Chromobox protein homolog 1 (Homo sapiens) (P83916 whole entry, looked up): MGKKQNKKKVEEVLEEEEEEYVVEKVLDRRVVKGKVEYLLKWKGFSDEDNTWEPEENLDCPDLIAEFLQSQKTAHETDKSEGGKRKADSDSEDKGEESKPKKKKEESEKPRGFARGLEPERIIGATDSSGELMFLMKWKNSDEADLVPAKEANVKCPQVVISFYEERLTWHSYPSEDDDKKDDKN
Sequence of Thyrotropin receptor (Homo sapiens) (P16473 whole entry, looked up): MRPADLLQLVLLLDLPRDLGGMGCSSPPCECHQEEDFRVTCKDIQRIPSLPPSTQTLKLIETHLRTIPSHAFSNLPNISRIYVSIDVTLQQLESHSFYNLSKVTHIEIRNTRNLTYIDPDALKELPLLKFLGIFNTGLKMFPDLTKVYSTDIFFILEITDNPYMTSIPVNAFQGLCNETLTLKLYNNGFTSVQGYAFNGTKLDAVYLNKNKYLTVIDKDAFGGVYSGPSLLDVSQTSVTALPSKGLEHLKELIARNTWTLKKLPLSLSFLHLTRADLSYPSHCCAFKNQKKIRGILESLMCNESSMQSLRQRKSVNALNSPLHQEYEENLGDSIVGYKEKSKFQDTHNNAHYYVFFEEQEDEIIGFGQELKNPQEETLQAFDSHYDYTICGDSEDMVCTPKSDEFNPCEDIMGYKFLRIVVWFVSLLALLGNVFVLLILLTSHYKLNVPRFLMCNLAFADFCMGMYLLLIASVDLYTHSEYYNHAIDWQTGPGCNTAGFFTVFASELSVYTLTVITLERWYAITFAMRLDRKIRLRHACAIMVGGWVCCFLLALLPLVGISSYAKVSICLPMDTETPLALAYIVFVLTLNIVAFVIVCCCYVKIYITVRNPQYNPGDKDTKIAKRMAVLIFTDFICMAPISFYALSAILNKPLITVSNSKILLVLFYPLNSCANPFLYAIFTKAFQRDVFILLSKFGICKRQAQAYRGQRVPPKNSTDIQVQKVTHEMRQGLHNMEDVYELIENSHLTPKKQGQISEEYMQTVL
Sequence of Thioredoxin reductase 1, cytoplasmic (Rattus norvegicus) (O89049 whole entry, looked up): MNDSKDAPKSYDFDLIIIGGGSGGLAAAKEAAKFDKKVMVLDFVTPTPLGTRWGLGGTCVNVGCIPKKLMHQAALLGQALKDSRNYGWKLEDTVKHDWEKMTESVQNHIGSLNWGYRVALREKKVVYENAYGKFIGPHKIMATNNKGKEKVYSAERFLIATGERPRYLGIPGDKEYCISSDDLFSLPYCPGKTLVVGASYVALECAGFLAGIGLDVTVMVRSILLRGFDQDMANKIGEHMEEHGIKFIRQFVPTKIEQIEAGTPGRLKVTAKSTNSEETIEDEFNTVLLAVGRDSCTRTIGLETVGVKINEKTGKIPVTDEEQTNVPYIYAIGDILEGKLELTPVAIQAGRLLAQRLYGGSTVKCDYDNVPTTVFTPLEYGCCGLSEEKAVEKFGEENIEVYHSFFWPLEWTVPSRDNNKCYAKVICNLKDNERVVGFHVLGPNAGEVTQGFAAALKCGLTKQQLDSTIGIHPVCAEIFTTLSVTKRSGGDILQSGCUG

For the compound `NC/C=C/C(=O)O`, the Potency entry in assay [1], in assay [2], in assay [3], in assay [4] and in assay [5] was “inactive” each time. In addition, the compound was called inactive in assay [6] and in assay [7].

On to `COc1ccc([C@@H]2Sc3ccccc3N(CCN(C)C)C(=O)[C@@H]2OC(C)=O)cc1`, for which the Potency result in assay [1], in [4] and in [5] was “inactive” throughout. Moreover, the compound was called inactive in assay [6] and in assay [8].

`CCn1cc(C(=O)O)c(=O)c2cc3c(cc21)OCO3`: the Potency entry in assay [1], in assay [2], in assay [3] and in [4] was “inactive” throughout. In addition, the call in assay [6], in assay [7] and in assay [8] was inactive.

Regarding `Brc1c(NC2=NCCN2)ccc2nccnc12`, the Potency result in assay [1] and in [4] was “inactive” in each case. For the same compound, the compound was classed as inactive in [6] and in assay [8].

With `O=C(O)CP(=O)(O)O`, the Potency entry in [9], in assay [2], in assay [3], in [4] and in [5] was “inactive” in each case. Further, the compound was classed as inactive in [10], in assay [6] and in assay [7].

On to `CN(C)CCN(Cc1cccs1)c1ccccn1`, for which the Potency result in assay [1], in [2], in assay [3], in assay [4] and in [5] was “inactive” in each case. For the same compound, the compound was called inactive in [6] and in assay [8].

As for `C=CCc1ccccc1OCC(O)CNC(C)C` (centres undefined), the Potency entry in [9], in assay [2], in assay [3], in assay [4] and in assay [5] was “inactive” throughout. The compound was classed as inactive in assay [10], in [6] and in assay [7].

For `COC(=O)C1=C(C)NC(C)=C(C(=O)OCCN(C)Cc2ccccc2)C1c1cccc([N+](=O)[O-])c1` (centres undefined), the Potency in assay [1] was 3.29 µM (active). The call in [10], in [6], in [7] and in assay [8] was inactive. Further, the Potency entry in assay [2] is “inactive”.

With `CN1C(=O)CC[C@H]1c1cccnc1`, the result in [10] and in assay [6] was inactive. Besides, the Potency result in assay [2], in assay [3], in assay [4] and in assay [5] was “inactive” throughout.

Take `NC(N)=N/N=C/c1c(Cl)cccc1Cl`: the call in [10], in assay [6], in [7] and in assay [8] was inactive. Besides, the Potency result in assay [2], in [4] and in assay [5] was “inactive” throughout.

For `COC(=O)C1=C(C)NC(C)=C(C(=O)OC(C)(C)CN(C)CCC(c2ccccc2)c2ccccc2)C1c1cccc([N+](=O)[O-])c1` (centres undefined), the Potency entry in assay [2] and in assay [3] was “inactive” in each case. Moreover, the Potency in assay [5] was 25.1 µM (active). For the same compound, the outcome in assay [6] was inactive.

On to `CCCCNc1c(C(=O)OCC)c(C)nc2c1cnn2CC`, for which the Potency result in assay [2], in assay [3], in assay [4] and in assay [5] was “inactive” throughout. The call in [6], in assay [7] and in assay [8] was inactive.

Take `CC(=O)[C@@]1(O)CC[C@H]2[C@@H]3CCC4=CC(=O)CC[C@]4(C)[C@H]3CC[C@@]21C`: the compound was classed as inactive in [10] and in assay [6]. Further, the Potency entry in assay [2], in assay [3], in assay [4] and in [5] was “inactive” each time.

Take `CCOC(=O)C1=C(C)NC(C)=C(C(=O)OC)C1c1cccc([N+](=O)[O-])c1` (centres undefined): the Potency result in assay [2], in [3] and in assay [4] was “inactive” each time. The outcome in assay [6] and in assay [7] was inactive.

Turning to `CN(C)[C@@H]1C(=O)C(C(N)=O)=C(O)[C@@]2(O)C(=O)C3=C(O)c4c(O)ccc(Cl)c4[C@@H](O)[C@H]3C[C@@H]12`, the outcome in [10] and in [6] was inactive. Further, the Potency in assay [3] was 29.9 µM (active).

Turning to `CC(C)(Oc1ccc(CCNC(=O)c2ccc(Cl)cc2)cc1)C(=O)O`, the Potency entry in assay [2], in assay [3], in [4] and in assay [5] was “inactive” throughout. In addition, the result in assay [6] was inactive.

Regarding `CN(C)C(=O)Oc1cccc([N+](C)(C)C)c1`, the Potency entry in [2], in [3], in assay [4] and in [5] was “inactive” throughout. For the same compound, the compound was called inactive in assay [6] and in assay [7].

As for `COCCCC/C(=N\OCCN)c1ccc(C(F)(F)F)cc1`, the result in assay [10] and in assay [6] was inactive. In addition, the Potency result in assay [2], in assay [4] and in [5] was “inactive” each time.

For the compound `CNCCCN1c2ccccc2CCc2ccccc21`, the call in assay [10], in assay [6] and in [8] was inactive. Also, the Potency result in [2] was “inactive”.

On to `CCCC(C(=O)OCCN(CC)CC)(c1ccccc1)c1ccccc1`, for which the compound was classed as inactive in assay [10], in [6], in assay [7] and in assay [8]. Besides, the Potency result in [2], in assay [3] and in assay [4] was “inactive” throughout.

On to `CN1CCN(C2=Nc3ccccc3Oc3ccc(Cl)cc32)CC1`, for which the Potency entry in assay [2], in assay [3], in [4] and in assay [5] was “inactive” in each case. For the same compound, the compound was classed as inactive in assay [6], in assay [7] and in assay [8].

Turning to `CN(C)CCCN1c2ccccc2Sc2ccc(C(F)(F)F)cc21`, the compound was classed as inactive in assay [10], in assay [6] and in [8]. Further, the Potency entry in [2] and in assay [4] was “inactive” throughout.

As to `C[n+]1cc2c3c(ccc2c2ccc4cc5c(cc4c21)OCO5)OCO3`, the Potency result in [2], in assay [3] and in assay [5] was “inactive” throughout. The Potency in assay [4] is 31.6 µM (active) and inactive. For the same compound, the outcome in assay [6] was inactive.
